What is called AC50 is the concentration giving half of the maximal activity seen.

The structures appear in SMILES notation. Activity calls are given as the source filed them. How the source made its calls: active means hit-call score of the fitted dose curve at least 0.9, where 1 is the maximum; inactive means score below 0.9.

Read-out in this assay: Cyclin Dependent Kinase Inhibitor 1A (CDKN1A), CDKN1A (gene 1026)
As to the kind of experiment: LTEA_HepaRG_CDKN1A: Life Technologies and Expression Analysis (LTEA) Assay for Cyclin Dependent Kinase Inhibitor 1A (CDKN1A) using HepaRG (AID 2283450). To be noted: mRNA level, 48 h; actives raise or lower the signal. As to the method: LTEA_HepaRG is a cell based, multiplexed-readout assay that uses HepaRG, a human liver cell line, with measurements taken at 48 hours after chemical dosing on a 96-well plate.LTEA_HepaRG_CDKN1A is one of 102 assay component(s) measured in the LTEA HepaRG cell culture assay. It is a marker of Cell proliferation, survival, death.Data from the assay component LTEA_HepaRG_CDKN1A was analyzed into 1 endpoint. This assay endpoint, LTEA_HepaRG_CDKN1A, was analyzed with bidirectional fitting relative to DMSO as the negative control and baseline of activity. Using a type of inducible reporter, measures of mRNA induction for gain or loss-of-signal activity can be used to understand regulation of transcription factor activity. To generalize the intended target to other relatable targets, this assay endpoint is annotated to the cell cycle intended target family, where the subfamily is Cell proliferation, survival, death.
A total of 1060 chemcials from the ToxCast library were tested in eight-point concentration-response experiments. Cell culture and cytotoxicity assays were conducted at Thermo Fisher Scientific's Custom Services facility (Madison, WI). A single lot of human HepaRG cells (Thermo Fisher Scientific, Frederick, MD) was used for the cell culture experiments. 96-well format collagen type I coated plates of human HepaRG cells were prepared using established methods. Briefly, cryopreserved HepaRG cells were thawed, plated at a density of approximately 100,000 cells/well in HepaRG Thaw, Plate, and General Purpose media (HPRG770, Thermo Fisher Scientific), and incubated for 48 hours. 0.5% DMSO was selected as vehicle control to balance the requisite need of DMSO in HepaRG cultures to maintain differentiation (for example, baseline metabolism, proportions of hepatocytes vs. cholangiocytes), while enabling further hepatic receptor pathway activation (for example, PXR and CAR) in response to chemical exposure. 48 hours after plating, the culture medium was replaced with HepaRG Serum-Free Incudtion Media. Cells were exposed to each test chemical in duplicate and maintained in CO2 incubators for another 48 hours. Chemical plates were thawed to room temperature and 200x concentrations of treatment groups were prepared. 8-point conentration-reponse curves were made with the highest exposure at 100 uM, followed by half-log dilutions, all in 0.5% DMSO. Each test plate contained variouse controls, induction positive controls (1mM phenobarbital), cytotoxicity positive controls ([…] aflatoxin B1), vehicle controls (0.5% DMSO), and total lysis controls (0.5% DMSO). Cell morphology images were taken using an Essen IncuCyte FLR automated microscope, with six 96-well plates imaged in about 24 minutes. Images were captured and exported and JPEG files. Spent culture media was transfered to black-well plates for the LDH assay, and remaining media was sorted at -80 C for later use. Cells were treated with RLT buffer and frozen until shipped for gene expression analysis. Total RNA was isolated from the cell suspension in 75 uL of Buffer RLT (Qiagen, Germantown, MD 20874) by Quintiles/Expression Analysis (Durham, NC) using a custom isolation procedure. Total RNA from each plate well was transferred to a preamplification plate. Fluidigm's 96.96 Dynamic ArrayTM (Fluidigm, Amsterdam, the Netherlands) technology was used for gene expression analyses by quantitative reverse transcription polymerase chain reaction (qRT-PCR, performed by Quintiles/Expression Analysis, Durham, NC)89. Standard TaqManTM Assays (Applied Biosystems/ThermoFisher Scientific, Foster City, CA) were used to assess the expression of 93 genes selected based on their selectivity and sensitivity to important hepatic receptors known to be modulated by environmental chemicals; importance in human hepatocyte functionality; and hepatotoxicity. […]
Regarding `CCOC(=O)C(O)(c1ccc(Cl)cc1)c1ccc(Cl)cc1`, the outcome was inactive.

Consider `O=S(=O)(O)C(F)(F)C(F)(F)C(F)(F)C(F)(F)F`, for which the outcome was inactive.

Consider `CO/C=C(/C(=O)OC)c1ccccc1COc1cccc(C(F)(F)F)n1`, for which the AC50 was 9.85 µM (active).

Regarding `COc1ccc(O)c(C(C)(C)C)c1`, the molecule was called inactive.

With `CN(C)c1nc(=O)n(C2CCCCC2)c(=O)n1C`, the molecule was classed as inactive.

In the case of `Cc1ccccc1CO[C@@H]1C[C@@]2(C(C)C)CC[C@]1(C)O2`, the molecule was called inactive.

Regarding `CCNc1nc(NC(C)C)nc(SC)n1`, the outcome was inactive.

Take `O=C(O)C(F)(F)C(F)(F)C(F)(F)C(F)(F)C(F)(F)F`: the call was inactive.

`COS(=O)(=O)OC`: the outcome was inactive.

Regarding `O=C(NC(=O)c1c(F)cccc1F)Nc1cc(Cl)c(OC(F)(F)C(F)F)c(Cl)c1`, the call was inactive.

With `O=NN(c1ccccc1)c1ccccc1`, the result was inactive.

Turning to `Clc1ccc(Cl)cc1`, the molecule was classed as inactive.

For the molecule `c1cc2ccc3cccc4ccc(c1)c2c34`, the call was inactive.

With `Clc1ccc(C(c2ccccc2Cl)C(Cl)(Cl)Cl)cc1` (stereo not given), the molecule was classed as inactive.

For the molecule `C[C@]12CCC(=O)C=C1CC[C@@H]1[C@@H]2CC[C@]2(C)C(=O)CC[C@@H]12`, the call was inactive.

Regarding `Cc1cccc(C)c1N`, the molecule was called inactive.

For `CC#Cc1cc(C)nc(Nc2ccccc2)n1`, the AC50 was 80.1 µM (active).

Regarding `Cc1cc(O)ccc1Cl`, the call was inactive.

For the molecule `CN(C)CCO`, the molecule was called inactive.

For `C=CC(N)=O`, the result was inactive.

With `NS(=O)(=O)C(F)(F)C(F)(F)C(F)(F)C(F)(F)C(F)(F)C(F)(F)C(F)(F)C(F)(F)F`, the AC50 is 1.8 µM (active).

For `CCC(C)c1cc([N+](=O)[O-])cc([N+](=O)[O-])c1O` (stereo not given), the half-maximal activity concentration (AC50) was 7.37 µM (active).

Turning to `Cc1ccc(O)c(C)c1`, the molecule was called inactive.

For `Nn1cnnc1`, the outcome was inactive.

As to `Cc1ccccc1O`, the outcome was inactive.

On to `CC(c1ccc(O)cc1)(c1ccc(O)cc1)c1ccc(O)cc1`, for which the AC50 is 50 µM (active).

`CCC(C)(CC)c1cc(NC(=O)c2c(OC)cccc2OC)on1`: the molecule was classed as inactive.

For `Oc1c(Cl)c(Cl)c(Cl)c(Cl)c1Cl`, the call was inactive.

Turning to `O=C(NC(=O)c1cc(F)c(F)cc1Cl)Nc1cc(F)ccc1N1CCC(C(=O)O)CC1`, the result was inactive.

For `O=S(=O)(O)C(F)(F)C(F)(F)C(F)(F)C(F)(F)C(F)(F)C(F)(F)F`, the molecule was classed as inactive.

`Cc1cccc([N+](=O)[O-])c1`: the outcome was inactive.

Regarding `CCC(C)(c1ccc(O)cc1)c1ccc(O)cc1`, the outcome was inactive.

In the case of `CCOP(=S)(OCC)SCSC(C)(C)C`, the molecule was classed as inactive.

Take `CCCCCCCCOC(=O)c1ccccc1C(=O)OCCCCCCCC`: the call was inactive.

Take `c1ccc(-c2ccccc2)cc1`: the result was inactive.

For the molecule `Cc1cc2c3c(c1)C(c1ccccc1)=N[C@@H](NC(=O)c1ccncc1)C(=O)N3CC2`, the AC50 was 50 µM (active).

Consider `ClC1=C(Cl)[C@]2(Cl)[C@@H]3[C@@H](Cl)[C@H]4O[C@H]4[C@@H]3C1(Cl)C2(Cl)Cl`, for which the molecule was classed as inactive.

On to `CCCCCCCCCc1ccc(O)cc1`, for which the molecule was classed as inactive.

With `Oc1ccc(C(c2ccc(O)cc2)(C(F)(F)F)C(F)(F)F)cc1`, the outcome was inactive.

`CCCCCCCCCC[N+](C)(C)CCCCCCCCCC`: the AC50 was 88.2 µM (active).

The values are drawn from PubChem BioAssay (EPA / NIEHS).
